Each structure is given as a SMILES string. Active and inactive are the calls of the source.

Test [1] concerns Human papillomavirus type 1a protein E7 (residues 44-93). In words: HPV1a E7 fragment binders on microarrays, primary screen, biochemical, small-molecule microarray, residues 44-93, 635 nm fluorescence (AID 1108).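 Also: E7 fragment applied at 1 µg/mL in TBST for 1 h at 4 C; score combines spot fluorescence with its signal to noise ratio.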 The note with it: small-molecule microarray binding, fluorescence 635 nm; higher = more signal.
A short description of test [2]: modulators of HCV replicon luciferase signal, primary screen, HCV replication inhibitor project, Huh7 cells, luciferase reporter (AID 1109).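 Also: huh7 hepatoma cells harbouring a luciferase neomycin HCV replicon reporter; luciferase luminescence as measure of HCV replicon replication; test concentration not given here.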 The note with it: 48 h, higher = more signal.
Test [3] has as its target Left-right determination factor 2 (Homo sapiens) (UniProt O00292). Put plainly: LEFTY2 binders on small-molecule microarrays, primary screen, biochemical, small-molecule microarray, 635 nm fluorescence scan (AID 1110). The note with it: LEFTY2 binding, higher = more signal.
Test [4] has as its target Calmodulin-1 (Homo sapiens) (UniProt P0DP23). Put plainly: CALM1 binders on microarrays, EGTA buffer, profiling panel, biochemical, small-molecule microarray, Cy5-labelled CALM1 (AID 1111).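 Also: labelled calmodulin applied in Tris saline Tween buffer holding calcium plus EGTA and DTT.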 The note with it: Cy5-CALM1 binding fluorescence, higher = more signal.
Test [5] has the same target. In words: calcium-bound CALM1 binders on microarrays, profiling panel, artefact control for SMM control-protein annotation, biochemical, small-molecule microarray, Cy5-labelled CALM1, plus calcium (AID 1112).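 Also: score merges spot fluorescence with signal to noise from triplicate slides.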 The note with it: Cy5-CALM1 binding fluorescence, higher = more signal.
A short description of test [6]: small-molecule microarray binders of probe aWnt5a, primary screen, biochemical, biotinylated probe, 635/667 nm fluorescence (AID 1113).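 Also: score merges 667 nm fluorescence intensity with signal-to-noise per printed feature.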 The following applies: higher = more signal.
Test [7] is described as follows: small-molecule microarray binders of probe aShh, primary screen, biochemical, biotinylated probe, 635/667 nm fluorescence (AID 1114).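 Also: probe is biotin-labelled aShh protein from a stem cell growth factor screen; measures binding of labelled protein to compounds printed on the slide; score merges feature fluorescence at 667 nm with signal-to-noise.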 The following applies: higher = more signal.
Test [8] is described as follows: small-molecule microarray binders of probe aNog, primary screen, biochemical, biotinylated probe, 635/667 nm fluorescence (AID 1115).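 Also: probe is biotinylated aNog protein used at 0.15 µg/mL for 1 h at 4 C; z-score combines 667 nm fluorescence of each spot with its signal to noise.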 The following applies: higher = more signal.
The target in test [9] is Torsin-1A-interacting protein 1 (Homo sapiens) (UniProt Q5JTV8). In words: LAP1 binders from COS7 cell lysate, primary screen, small-molecule microarray, 635/667 nm fluorescence (AID 1116). The note with it: COS7-hLAP1 lysate binding, 635 nm fluorescence, higher = more signal.
For test [10], the target named is Alpha-bungarotoxin (Bungarus multicinctus) (UniProt P60615). In words: alpha-bungarotoxin binders on microarray, profiling panel, artefact control for SMM control protein annotation, biochemical, small-molecule microarray, Alexa647 label, 635/667 nm fluorescence (AID 1117). The following applies: alpha-BTX-A647 binding fluorescence, higher = more signal.
In a further test the target is Albumin (Bos taurus) (UniProt P02769). Put plainly: bovine serum albumin binders on microarray, profiling panel, artefact control for SMM control protein annotation, biochemical, small-molecule microarray, Alexa647 label, 635/667 nm fluorescence (AID 1118).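 Also: score merges 667 nm emission intensity and signal-to-noise per printed compound spot.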 The following applies: BSA-A647 binding, fluorescence 635 nm, higher = more signal.
Test [11] in a line: small-molecule microarray binders of probe aXIP, primary screen, biochemical, NeuroSMM set, 635/667 nm fluorescence (AID 1119).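 Also: probe is the protein aXip251-270 applied at 1 µg/mL to compound-printed slides; binding of probe to printed compounds measured as 667 nm fluorescence plus signal to noise.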 The note with it: higher = more signal, called active from +8 up or from −8 down.
Test [12] in a line: small-molecule binders of probe aNOTCH3, primary screen, biochemical, small-molecule microarray, 635/667 nm fluorescence (AID 1120).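 Also: probe is a biotin-tagged antibody raised against NOTCH3 rather than NOTCH3 protein; score merges spot fluorescence near 667 nm with spot signal to noise.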 The following applies: higher = more signal.
Test [13] can be described thus: small-molecule binders of probe aNOTCH2, primary screen, biochemical, small-molecule microarray, 635/667 nm fluorescence (AID 1121).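 Also: score merges feature fluorescence read at 667 nm with its signal to noise.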 The following applies: higher = more signal.
The target in test [14] is Carbonic anhydrase 2 (Homo sapiens) (UniProt P00918). In words: CAII small-molecule binders, profiling panel, biochemical, small-molecule microarray, Alexa647-labelled CAII (AID 1122). The following applies: CAII-A647 binding fluorescence, higher = more signal.
The nature of test [15]: COS7 lysate on small-molecule microarray, probe aHis, 635 nm (AID 1123).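 Also: z-score combines 667nm fluorescence intensity with signal-to-noise per printed compound spot.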 The following applies: COS7 cell lysate, fluorescence, higher = more signal.
Test [16] in a line: compound binding in COS7 lysate, probe aLAP1, primary screen, cell lysate, small-molecule microarray (AID 1124).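 Also: lysate comes from COS7 cells expressing LAP1 and is applied at 0.3 µg/mL; score merges spot fluorescence near 667 nm with signal-to-noise over triplicate slides.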 The following applies: probe aLAP1, fluorescence, higher = more signal.
In a further test the test system is Sam68 (KHDRBS1). In words: Sam68 small-molecule binders, primary screen, biochemical, small-molecule microarray, 635 nm fluorescence (AID 1125).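 Also: score merges 667 nm channel intensity with signal to noise over triplicate slides.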 The note with it: small-molecule microarray binding, higher = more signal.
The test system of test [17] is Chordin-like protein 2 (CHRDL2). Put plainly: CHRDL2 small-molecule binders, primary screen, biochemical, small-molecule microarray, 635 nm fluorescence (AID 1126).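 Also: printed compound slides probed with Chrdl2 protein at 4 µg/mL for 1 h at 4 C; score merges 667 nm emission intensity with signal to noise over three replicate slides.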 The following applies: small-molecule microarray binding, fluorescence 635 nm; higher = more signal.
The target in test [18] is Concanavalin-A (Canavalia ensiformis) (UniProt P02866). Put plainly: ConA small-molecule binders, primary screen, artefact control for SMM control protein annotation, biochemical, small-molecule microarray, Alexa647 label, 635 nm (AID 1127).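 Also: z combines 667 nm emission intensity with signal-to-noise across three replicate slides.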 The note with it: ConA-A647 binding fluorescence, higher = more signal.
Chain of Concanavalin-A (Canavalia ensiformis) (P02866 whole entry, looked up): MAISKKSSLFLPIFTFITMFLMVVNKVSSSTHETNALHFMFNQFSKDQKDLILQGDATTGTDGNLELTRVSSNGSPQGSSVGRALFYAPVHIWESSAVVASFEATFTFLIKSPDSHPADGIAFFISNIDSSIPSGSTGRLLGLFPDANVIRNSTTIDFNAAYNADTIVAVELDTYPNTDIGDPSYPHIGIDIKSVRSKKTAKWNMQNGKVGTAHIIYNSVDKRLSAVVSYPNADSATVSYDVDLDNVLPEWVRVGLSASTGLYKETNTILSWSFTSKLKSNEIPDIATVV

Chain of Alpha-bungarotoxin (Bungarus multicinctus) (P60615 whole entry, looked up): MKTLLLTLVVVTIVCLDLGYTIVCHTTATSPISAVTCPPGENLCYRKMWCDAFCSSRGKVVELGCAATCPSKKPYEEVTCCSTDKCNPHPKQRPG
Chain of Albumin (Bos taurus) (P02769 whole entry, looked up): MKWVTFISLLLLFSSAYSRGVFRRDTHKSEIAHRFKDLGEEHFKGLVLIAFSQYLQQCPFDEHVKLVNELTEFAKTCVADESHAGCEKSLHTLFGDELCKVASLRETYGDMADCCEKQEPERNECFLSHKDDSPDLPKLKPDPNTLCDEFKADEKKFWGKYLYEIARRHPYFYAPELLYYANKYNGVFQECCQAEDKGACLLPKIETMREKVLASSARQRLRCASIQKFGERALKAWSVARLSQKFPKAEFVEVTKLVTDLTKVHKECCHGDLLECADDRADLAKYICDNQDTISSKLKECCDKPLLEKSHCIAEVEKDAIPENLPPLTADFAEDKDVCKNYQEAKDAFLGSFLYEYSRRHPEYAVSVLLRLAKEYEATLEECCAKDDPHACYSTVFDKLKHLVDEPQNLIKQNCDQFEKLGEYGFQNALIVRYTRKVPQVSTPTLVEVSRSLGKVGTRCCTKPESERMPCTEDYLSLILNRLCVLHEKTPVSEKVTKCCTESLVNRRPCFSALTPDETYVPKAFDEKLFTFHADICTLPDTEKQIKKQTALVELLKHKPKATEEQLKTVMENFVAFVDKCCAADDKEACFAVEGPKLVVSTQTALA
Chain of Left-right determination factor 2 (Homo sapiens) (O00292 whole entry, looked up): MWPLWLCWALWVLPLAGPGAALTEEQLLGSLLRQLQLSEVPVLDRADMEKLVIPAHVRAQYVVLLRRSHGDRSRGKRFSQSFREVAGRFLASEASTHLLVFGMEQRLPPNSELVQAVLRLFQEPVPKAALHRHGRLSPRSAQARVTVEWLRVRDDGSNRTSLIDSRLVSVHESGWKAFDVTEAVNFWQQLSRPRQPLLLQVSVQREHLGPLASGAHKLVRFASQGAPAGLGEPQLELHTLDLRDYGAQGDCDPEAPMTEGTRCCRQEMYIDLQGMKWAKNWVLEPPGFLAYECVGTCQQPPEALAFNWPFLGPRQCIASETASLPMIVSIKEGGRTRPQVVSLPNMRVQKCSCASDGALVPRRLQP
Chain of Torsin-1A-interacting protein 1 (Homo sapiens) (Q5JTV8 whole entry, looked up): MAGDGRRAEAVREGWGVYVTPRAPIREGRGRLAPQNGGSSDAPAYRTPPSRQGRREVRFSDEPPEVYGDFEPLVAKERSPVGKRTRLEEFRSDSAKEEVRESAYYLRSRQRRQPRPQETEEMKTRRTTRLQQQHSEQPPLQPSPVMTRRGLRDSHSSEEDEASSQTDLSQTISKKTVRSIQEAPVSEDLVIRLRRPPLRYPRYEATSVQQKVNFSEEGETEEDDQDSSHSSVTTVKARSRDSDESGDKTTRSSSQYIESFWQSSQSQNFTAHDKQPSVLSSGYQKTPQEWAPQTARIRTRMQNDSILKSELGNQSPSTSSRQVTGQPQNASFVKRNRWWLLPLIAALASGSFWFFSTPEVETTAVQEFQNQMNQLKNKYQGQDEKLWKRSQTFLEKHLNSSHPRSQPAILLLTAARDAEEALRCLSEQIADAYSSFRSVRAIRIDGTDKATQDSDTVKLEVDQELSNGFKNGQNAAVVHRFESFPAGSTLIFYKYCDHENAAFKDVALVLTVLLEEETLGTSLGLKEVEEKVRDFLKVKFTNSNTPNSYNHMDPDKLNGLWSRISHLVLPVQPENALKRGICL

`C=C(CCCC)/C(=C/C[C@H](OC(=O)c1ccncc1)c1ccc(CO)o1)c1cc(C(=O)OC)ccc1OC`: the composite z-score is -0.0541 in test [1]; 0.982 in [3]; 0.786 in test [4]; -0.324 in test [5]; -0.196 in [6]; 0.256 in [7]. The composite z-score in test [8] was 0.95; in test [9] it was 0.539; in test [10], 1.28; with Albumin (Bos taurus), 0.572; in test [12], 0.201; in test [13], -0.0534. Also, the composite z-score in [14] stood at 0.609; in [15], 1.38; in test [16], 0.51; in the test on Sam68 (KHDRBS1), 1.31; in test [17], 0.487; in test [18], 1.02. This compound also showed a z-score in test [2] of -1.93. In [11], the composite Z-score is 0.243 (inactive).

With `CC(C)CNC(=O)[C@@]1(C)c2ccccc2C(=O)N(Cc2ccccc2)[C@H]1c1ccc(CO)cc1`, the composite z-score in test [1] was -0.205; in test [3] it was -1.55; in test [4] it was -1.21; in test [5] it was 0.431; in test [6] it was -0.192; in test [7] it was -0.0735. The composite z-score in [8] is -0.327; in [9], 0.055; in test [10], -0.905; with Albumin (Bos taurus), -0.928; in test [12], -0.352; in [13], -0.133. Moreover, the composite z-score is 0.788 in test [14]; 1.19 in test [15]; 1.16 in [16]; -0.992 with Sam68 (KHDRBS1); -2.5 in test [17]; -1.44 in test [18]. In addition, the z-score in [2] was 0.0768. Besides, in test [11], the composite Z-score was 3.02 (inactive).

`CCCc1cc2c(n1Cc1ccc(OC)cc1)C(C)C1CN(C(=O)c3ccccc3)C(C)(C(=O)OC)C21` (stereo not given): the composite z-score in test [1] is 0.247; in [3], -0.307; in test [4] it was 2.6; in [5] it was 1.42; in test [6], 0.157; in test [7], 0.686. Moreover, the composite z-score was 1.26 in test [8]; 2.19 in [9]; 2.52 in [10]; 1.08 in the test with Albumin (Bos taurus); 0.223 in test [12]; 0.16 in test [13]. The composite z-score is 0.571 in test [14]; 3.13 in test [15]; 0.746 in test [16]; 1.25 with Sam68 (KHDRBS1); -1.63 in test [17]; 1.18 in test [18]. Also, the z-score in [2] is -2.16. In addition, the composite Z-score in test [11] was -0.41 (inactive).

In the case of `COCCOC(=O)N1C(=O)[C@@]2(c3cc(C#CC4(O)CCCCCC4)ccc31)[C@H](C(=O)NC[C@H](O)c1ccccc1)[C@H]1C(=O)O[C@H](c3ccccc3)[C@H](c3ccccc3)N1[C@@H]2c1ccc(OCCO)cc1`, the composite z-score in [1] was 1.38; in [3] it was 0.358; in [4], 0.7; in [5], 0.383; in test [6], -0.282; in test [7], -0.638. Moreover, the composite z-score in test [8] was 0.14; in [9], 0.394; in test [10], 0.598; in the test with Albumin (Bos taurus), 0.067; in test [12] it was -0.0328; in test [13] it was -0.0995. Further, the composite z-score was found to be 0.495 in test [14]; 1.23 in test [15]; 0.217 in [16]; 1.3 in the test on Sam68 (KHDRBS1); 0.223 in test [17]; 1.13 in test [18]. In [2], this compound came in with a z-score of -1.73. The composite Z-score in [11] is 0.244 (inactive).

For the compound `CO[C@H]1O[C@H](CO)[C@@H](OC(=O)c2ccc(Br)cc2)[C@@H]2OC(=O)[C@H](Cc3cccc(Br)c3)C/C=C/C[C@@H](Cc3cccc(Br)c3)C(=O)O[C@@H]12`, the composite z-score in test [1] was 0.549; in test [3], 0.985; in [4] it was 0.622; in [5] it was 0.0872; in test [6], -0.113; in test [7], 0.317. The composite z-score in test [8] is -0.172; in test [9], 0.323; in [10], 0.867; in the test with Albumin (Bos taurus), 0.695; in test [12], 0.119; in test [13], -0.0486. For the same compound, the composite z-score in test [14] worked out at 0.439; in [15], 0.806; in test [16] it was 0.72; in the test with Sam68 (KHDRBS1) it was 1.18; in test [17], 0.511; in test [18], 0.583. The compound further had a z-score in test [2] of -2.15. The composite Z-score in test [11] was 0.528 (inactive).
